Experimental data from PubChem BioAssay (NCATS).
Results filed as inconclusive are left out. The source made the active and inactive calls. Unless noted, calls come from the whole dose curve; as a rule, active = well fitted curve in the direction sought with a large enough effect; inconclusive = small, poorly fitted or top-dose-only effect, or another doubt; inactive = no such curve, though single readings can be large; an effect the other way counts as inactive or inconclusive.

Columns and labels:
[1] = qHTS for Inhibitors of the Functional Ribonucleoprotein Complex (vRNP) of Lassa (LASV) Arenavirus: Viability assay - alamar blue signal for LASV Primary Screen (AID 1347083; calls by dose curve; tested in HEK293 reporter line; note: nearly all actives have a fitted effect of over 80% in size); details: cell viability, alamar blue fluorescence (LASV minigenome counter-screen); series mostly up to 57.5 µM
[2] = qHTS for Inhibitors of the Functional Ribonucleoprotein Complex (vRNP) of Lymphocytic Choriomeningitis Arenaviruses (LCMV): Viability assay - alamar blue signal for LCMV Primary Screen (AID 1347085; calls by dose curve; tested in HEK293 reporter line; note: nearly all actives have a fitted effect of over 80% in size); details: alamar blue viability counter-screen, LCMV vRNP screen cells; series mostly up to 57.5 µM
[3] = biological target: Nucleoprotein (Lymphocytic choriomeningitis virus (strain Armstrong)) (UniProt P09992); assay: qHTS for Inhibitors of the Functional Ribonucleoprotein Complex (vRNP) of Lymphocytic Choriomeningitis Arenaviruses (LCMV): LCMV Primary Screen - GLuc reporter signal (AID 1347086; calls by dose curve; note: nearly all actives have a fitted effect of over 70% in size); details: LCMV minigenome vRNP cell assay, Gaussia luciferase reporter; series mostly up to 57.5 µM
[4] = qHTS of pediatric cancer cell lines to identify multiple opportunities for drug repurposing: Primary screen for TC32 cells (AID 1347089); details: TC32 Ewing sarcoma viability, CellTiter-Glo luminescence, 48 h; series mostly up to 45.8 µM; note: nearly all actives have a fitted effect of over 60% in size
How it was run: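 A viability screen of TC32 cells was run over 48 h, with primary MIPE doses spanning 0.78 nM–46 µM and NPC doses 0.59 nM–46 µM. ATP luminescence (CellTiter-Glo) served as the read-out.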

[5] = qHTS of pediatric cancer cell lines to identify multiple opportunities for drug repurposing: Primary screen for DAOY cells (AID 1347090); details: DAOY medulloblastoma viability, CellTiter-Glo luminescence, 48 h; series mostly up to 46 µM; note: nearly all actives have a fitted effect of over 55% in size; note: potency is the fitted concentration of half-maximal effect
How it was run: (§1)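 Eight- or eleven-point concentration series, 48 h treatment at 37 degrees C in growth media; readout CellTiter-Glo luminescence. Potency and efficacy were taken from the concentration-response curves.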

[6] = qHTS of pediatric cancer cell lines to identify multiple opportunities for drug repurposing: Primary screen for A673 cells (AID 1347092); details: A673 Ewing sarcoma viability, CellTiter-Glo ATP luminescence, 48 h; series mostly up to 46 µM; note: nearly all actives have a fitted effect of over 45% in size
How it was run: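 Titration-based qHTS on A673 cells: MIPE compounds spanned 11 points (0.78 nM to 46 µM final), NPC compounds 8 points (0.59 nM to 46 µM final). Viability after 48 h was measured by ATP luminescence.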

[7] = qHTS of pediatric cancer cell lines to identify multiple opportunities for drug repurposing: Primary screen for SK-N-MC cells (AID 1347093); details: SK-N-MC viability, CellTiter-Glo luminescence, 48 h; series mostly up to 46 µM; note: potency is the fitted concentration of half-maximal effect
How it was run: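 Metabolically active cells were quantified by ATP-dependent luminescence (CellTiter-Glo, 15 min at room temperature) following 48 h treatment. Cells had been plated at 500-1,000 per well and settled for 5 h beforehand.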

[8] = qHTS of pediatric cancer cell lines to identify multiple opportunities for drug repurposing: Primary screen for BT-37 cells (AID 1347094); details: BT-37 viability, CellTiter-Glo luminescence, 48 h; series mostly up to 57.3 µM
How it was run: (§2)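 CRCs from 8- or 11-point titrations (lowest final 0.59 nM NPC, 0.78 nM MIPE). Cell viability: CellTiter-Glo after 48 h incubation, 15 min room-temperature development, luminescence imaging.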

[9] = qHTS of pediatric cancer cell lines to identify multiple opportunities for drug repurposing: Primary screen for NB-EBc1 cells (AID 1347095); details: NB-EBc1 neuroblastoma viability, CellTiter-Glo luminescence, 48 h; series mostly up to 46 µM; note: potency is the fitted concentration of half-maximal effect
How it was run: as §2

[10] = qHTS of pediatric cancer cell lines to identify multiple opportunities for drug repurposing: Primary screen for Saos-2 cells (AID 1347097); details: Saos-2 viability, CellTiter-Glo ATP luminescence, 48 h; series mostly up to 46 µM; note: nearly all actives have a fitted effect of over 40% in size
How it was run: as §2

[11] = qHTS of pediatric cancer cell lines to identify multiple opportunities for drug repurposing: Primary screen for SK-N-SH cells (AID 1347098); details: SK-N-SH viability, CellTiter-Glo luminescence, 48 h; series mostly up to 57 µM; note: nearly all actives have a fitted effect of over 65% in size; note: potency is the fitted concentration of half-maximal effect
How it was run: (§3)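 Cells (500-1,000/well) rested 5 h, then received compounds for 48 h; metabolically active cells were measured by CellTiter-Glo luminescence. Final concentrations spanned up to 46 µM (MIPE, 11-point) or 0.59 nM-46 µM (NPC, 8-point) in primary screens, 11-point in follow-ups.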

[12] = qHTS of pediatric cancer cell lines to identify multiple opportunities for drug repurposing: Primary screen for NB1643 cells (AID 1347099); details: NB1643 neuroblastoma viability, CellTiter-Glo luminescence, 48 h; series mostly up to 46 µM; note: nearly all actives have a fitted effect of over 50% in size; note: potency is the fitted concentration of half-maximal effect
How it was run: as §2

[13] = qHTS of pediatric cancer cell lines to identify multiple opportunities for drug repurposing: Primary screen for LAN-5 cells (AID 1347100); details: LAN-5 neuroblastoma viability, CellTiter-Glo luminescence, 48 h; series mostly up to 46 µM; note: potency is the fitted concentration of half-maximal effect
How it was run: (§4)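 Cells (500-1,000/well) in growth media were settled 5 h at 37 degrees C, then given compounds for 48 h. Viability was read as CellTiter-Glo luminescence. Primary runs used MIPE at 11 points (0.78 nM-46 µM) and NPC at 8 points (0.59 nM-46 µM); follow-ups used 11 points.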

[14] = qHTS of pediatric cancer cell lines to identify multiple opportunities for drug repurposing: Primary screen for BT-12 cells (AID 1347101); details: BT-12 viability, CellTiter-Glo luminescence, 48 h; series mostly up to 57.3 µM; note: nearly all actives have a fitted effect of over 25% in size; note: potency is the fitted concentration of half-maximal effect
How it was run: as §3

[15] = qHTS of pediatric cancer cell lines to identify multiple opportunities for drug repurposing: Primary screen for Rh18 cells (AID 1347102); details: Rh18 rhabdomyosarcoma viability, CellTiter-Glo luminescence, 48 h; series mostly up to 46 µM; note: nearly all actives have a fitted effect of over 65% in size
How it was run: as §4

[16] = qHTS of pediatric cancer cell lines to identify multiple opportunities for drug repurposing: Primary screen for OHS-50 cells (AID 1347103); details: OHS-50 osteosarcoma viability, CellTiter-Glo luminescence, 48 h; series mostly up to 57.3 µM; note: nearly all actives have a fitted effect of over 40% in size; note: potency is the fitted concentration of half-maximal effect
How it was run: as §3

[17] = qHTS of pediatric cancer cell lines to identify multiple opportunities for drug repurposing: Primary screen for RD cells (AID 1347104); details: RD rhabdomyosarcoma viability, CellTiter-Glo luminescence, 48 h; series mostly up to 46 µM; note: nearly all actives have a fitted effect of over 55% in size
How it was run: as §2

[18] = qHTS of pediatric cancer cell lines to identify multiple opportunities for drug repurposing: Primary screen for SJ-GBM2 cells (AID 1347091); details: SJ-GBM2 viability, CellTiter-Glo luminescence, 48 h; series mostly up to 46 µM; note: potency is the fitted concentration of half-maximal effect
How it was run: as §1

[19] = qHTS of pediatric cancer cell lines to identify multiple opportunities for drug repurposing: Primary screen for U-2 OS cells (AID 1347096); details: U-2 OS viability, CellTiter-Glo luminescence, 48 h; series mostly up to 46 µM; note: nearly all actives have a fitted effect of over 50% in size
How it was run: as §4

[20] = qHTS of pediatric cancer cell lines to identify multiple opportunities for drug repurposing: Primary screen for MG 63 (6-TG R) cells (AID 1347105); details: MG 63 (6-TG R) viability, CellTiter-Glo, 48 h; series mostly up to 46 µM; note: nearly all actives have a fitted effect of over 50% in size; note: potency is the fitted concentration of half-maximal effect
How it was run: as §2

Measured: Potency

Sequence of Nucleoprotein (Lymphocytic choriomeningitis virus (strain Armstrong)) (P09992 whole entry, looked up): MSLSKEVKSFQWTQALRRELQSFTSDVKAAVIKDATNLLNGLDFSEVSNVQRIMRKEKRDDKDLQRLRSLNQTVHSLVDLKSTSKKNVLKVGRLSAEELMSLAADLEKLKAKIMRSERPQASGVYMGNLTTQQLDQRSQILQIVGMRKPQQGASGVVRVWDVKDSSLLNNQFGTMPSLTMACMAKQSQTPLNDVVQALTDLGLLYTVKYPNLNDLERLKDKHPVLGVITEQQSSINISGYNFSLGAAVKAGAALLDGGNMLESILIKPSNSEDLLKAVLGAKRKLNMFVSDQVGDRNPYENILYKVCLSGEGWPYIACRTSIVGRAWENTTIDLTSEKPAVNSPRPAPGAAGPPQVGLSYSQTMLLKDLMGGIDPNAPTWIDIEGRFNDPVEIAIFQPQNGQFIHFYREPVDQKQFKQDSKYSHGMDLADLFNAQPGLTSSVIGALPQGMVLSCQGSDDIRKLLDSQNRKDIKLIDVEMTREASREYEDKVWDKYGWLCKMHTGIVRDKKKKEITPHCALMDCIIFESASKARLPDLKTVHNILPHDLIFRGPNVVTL

O=c1oc2ccccc2c(O)c1Cc1c(O)c2ccccc2oc1=O
active: [7] 15 µM | [9] 15 µM
not listed: [18] | [19] | [20]
inactive: all other assays above

C[C@]12CC[C@@H]3c4ccc(OC(=O)N(CCCl)CCCl)cc4CC[C@H]3[C@@H]1CC[C@@H]2O
not listed: [9] | [10] | [12] | [16] | [18] | [19] | [20]
inactive: all other assays above

C[C@H]1[C@@H]2Cc3ccc(O)cc3[C@@]1(C)CCN2C
not listed: [7] | [12] | [16] | [20]
inactive: all other assays above

C[C@]12CC[C@@H]3c4ccc(OC(=O)N(CCCl)CCCl)cc4CC[C@H]3[C@@H]1CC[C@@H]2OP(=O)(O)O
active: [18] 16.6 µM
not listed: [7] | [9] | [10] | [12] | [19] | [20]
inactive: all other assays above

CN1CCC(O)(c2ccc(F)cc2)C(C(=O)c2ccc(F)cc2)C1 (stereo unspecified)
not listed: [7] | [11] | [20]
inactive: all other assays above

O=C(CCCN1CCC2(CC1)C(=O)NCN2c1ccccc1)c1ccc(F)cc1
not listed: [8] | [10] | [12] | [14] | [16] | [18] | [20]
inactive: all other assays above

CC(C)c1c(CN(C)C(C)Cc2ccccc2)n(C)n(-c2ccccc2)c1=O (stereo unspecified)
not listed: [14] | [18]
inactive: all other assays above

Clc1ccc(C(c2ccc(Cl)cc2)C(Cl)(Cl)Cl)cc1
inactive: [1] | [2] | [3] | [4] | [18] | [13] | [14] | [15] | [17]

COc1c2c(cc3c1OCO3)CCN(C)C2
not listed: [7] | [10] | [12] | [16] | [20]
inactive: all other assays above

Clc1cccc(SC2CCNCC2)n1
not listed: [7] | [12] | [19]
inactive: all other assays above

CC[N+]1(CC)CCC(OC(=O)C(O)(c2ccccc2)c2ccccc2)C1 (stereo unspecified)
not listed: [7] | [19]
inactive: all other assays above

O=C(Nc1ccc(Br)cc1)c1cc(Br)cc(Br)c1O
inactive: [1] | [2] | [3] | [4] | [15]
active: [5] 21.1 µM | [11] 34.4 µM | [12] 9.44 µM | [14] 27.6 µM | [16] 21.9 µM | [20] 33.5 µM

CCCCC/C=C\C/C=C\C/C=C\C/C=C\CCCC(=O)NCC(=O)O
not listed: [7] | [9] | [10] | [20]
inactive: all other assays above

CC(C)c1cccc(C(C)C)c1O
not listed: [7] | [11] | [14]
inactive: all other assays above

CCN(CC)CCc1c[nH]c2ccccc12
active: [11] 37 µM
not listed: [7] | [12] | [16]
inactive: all other assays above

COc1cccc(C(=O)CCN[C@@H](C)[C@H](O)c2ccccc2)c1
active: [5] 26.6 µM | [11] 30.7 µM
inactive: [1] | [2] | [3] | [4] | [18] | [8] | [14] | [15]

CN1CC[C@]23c4c5ccc(O)c4O[C@H]2[C@@H](O)C=C[C@H]3[C@H]1C5
not listed: [6] | [7] | [10] | [11] | [12] | [14] | [17] | [19]
inactive: all other assays above

CCC(C)C(C)(COC(N)=O)COC(N)=O (stereo unspecified)
not listed: [7] | [12] | [19] | [20]
inactive: all other assays above

COC1CC(=C(c2cccs2)c2cccs2)C[N+](C)(C)C1 (stereo unspecified)
not listed: [6] | [7] | [14] | [19]
inactive: all other assays above

O=C1OC(CCN2CCCCC2)OC1(c1ccccc1)c1ccccc1 (stereo unspecified)
active: [13] 4.73 µM
not listed: [5] | [6] | [7] | [11] | [12] | [20]
inactive: all other assays above

CC(NC(C)(C)C)C(=O)c1cccc(Cl)c1 (stereo unspecified)
not listed: [7] | [19]
inactive: all other assays above

C=CCN1C[C@H](C)N([C@H](c2ccc(C(=O)N(CC)CC)cc2)c2cccc(OC)c2)C[C@H]1C
not listed: [7] | [12] | [19]
inactive: all other assays above

COP(=S)(OC)SCN1C(=O)c2ccccc2C1=O
not listed: [5] | [6] | [7] | [10] | [12]
inactive: all other assays above

O=c1c(C2CC(c3ccc(-c4ccc(Br)cc4)cc3)Cc3ccccc32)c(O)sc2ccccc12 (stereo unspecified)
active: [18] 11.9 µM | [9] 7.5 µM | [12] 10.6 µM | [13] 10.6 µM
inactive: [1] | [2] | [3] | [4] | [6] | [19] | [15]

c1ccc(N2CCNCC2)cc1
not listed: [7] | [19]
inactive: all other assays above

COc1cc(CCN)cc(OC)c1OC
not listed: [7] | [11] | [12]
inactive: all other assays above

CC(=O)NC1CCSC1=O (stereo unspecified)
not listed: [7] | [10] | [12] | [20]
inactive: all other assays above

COc1cc(OC)c(OC)cc1C=O
not listed: [7] | [19] | [20]
inactive: all other assays above

CC(C)(C)NCC(O)c1cc(Cl)c(N)c(C(F)(F)F)c1 (stereo unspecified)
not listed: [7] | [19]
inactive: all other assays above

C[C@]12CCC(=O)C=C1CC[C@@H]1[C@@H]2CC[C@@]2(C)[C@H]1CC[C@]2(C)O
not listed: [7] | [9] | [10] | [14] | [16] | [18] | [20]
inactive: all other assays above
